# Test results reported in PMC7862700, “An all-to-all approach to the identification of sequence-specific readers for epigenetic DNA modifications on cytosine”.
# Key:
# Assay in all cases: DAPPL (digital affinity profiling via proximity ligation, sequencing); 10 mM Tris-HCl pH 7.5, 50 mM NaCl, 1 mM DTT, 4% glycerol, room temperature, 30 min; GST-TFs on glutathione beads, 16-mer random dsDNA library, 0.1% formaldehyde crosslink after washing; high values mean tight binding
# FLI1 = molecular target: T1, FLI1 (Homo sapiens, UniProt Q01543 1-452); conditions: protein: recombinant; tags: N-terminal GST; dsDNA, one strand shown
# T1 sequence: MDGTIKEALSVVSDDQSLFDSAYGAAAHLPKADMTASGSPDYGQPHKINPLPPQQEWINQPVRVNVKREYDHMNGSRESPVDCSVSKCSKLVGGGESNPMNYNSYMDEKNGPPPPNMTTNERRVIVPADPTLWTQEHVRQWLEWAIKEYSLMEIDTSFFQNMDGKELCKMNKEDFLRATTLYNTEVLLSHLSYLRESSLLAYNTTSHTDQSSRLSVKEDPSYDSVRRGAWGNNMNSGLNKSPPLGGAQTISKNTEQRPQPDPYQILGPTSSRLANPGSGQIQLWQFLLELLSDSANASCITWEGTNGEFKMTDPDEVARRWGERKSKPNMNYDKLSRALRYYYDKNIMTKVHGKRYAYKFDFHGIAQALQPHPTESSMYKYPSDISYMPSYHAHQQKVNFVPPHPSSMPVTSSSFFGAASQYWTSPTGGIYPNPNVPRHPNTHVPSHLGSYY
# Procedure, shortened: (§1)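 The binding signal reported is, for every hexamer, its read frequency for a factor over its read frequency for the tag-only sample. Reads came from pools of yeast-expressed, GST-fused human transcription factors on glutathione beads, barcoded with DNA and mixed with that sample, which were incubated with 200 nmole of a random double-stranded 16-mer DNA library in Tris/NaCl/DTT/glycerol buffer at room temperature for 30 min. After washing, the pools were crosslinked with 0.1% formaldehyde, proximity-ligated with BsaI/T4 ligase for 1 h at 37 °C, PCR-amplified and sequenced on an Illumina NextSeq500.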
# ELK1 = molecular target: T2, ELK1 (Homo sapiens, UniProt P19419 1-428); conditions: protein: recombinant; tags: N-terminal GST; dsDNA, one strand shown
# T2 sequence: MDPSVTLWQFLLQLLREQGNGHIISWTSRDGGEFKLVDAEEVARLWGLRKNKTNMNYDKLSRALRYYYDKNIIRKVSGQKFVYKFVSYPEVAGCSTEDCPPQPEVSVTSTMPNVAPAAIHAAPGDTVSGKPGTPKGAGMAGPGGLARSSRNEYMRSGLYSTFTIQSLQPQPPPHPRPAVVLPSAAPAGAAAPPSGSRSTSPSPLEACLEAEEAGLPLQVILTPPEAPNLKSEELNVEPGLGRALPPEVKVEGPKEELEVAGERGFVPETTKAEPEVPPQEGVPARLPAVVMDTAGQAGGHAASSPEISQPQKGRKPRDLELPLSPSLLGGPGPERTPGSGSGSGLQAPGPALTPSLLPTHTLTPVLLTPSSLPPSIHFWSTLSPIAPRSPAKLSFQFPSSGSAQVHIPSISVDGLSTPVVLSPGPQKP
# Procedure, shortened: as §1
# GABPA = molecular target: T3, GABPA (Homo sapiens, UniProt Q06546 1-454); conditions: protein: recombinant; tags: N-terminal GST; dsDNA, one strand shown
# T3 sequence: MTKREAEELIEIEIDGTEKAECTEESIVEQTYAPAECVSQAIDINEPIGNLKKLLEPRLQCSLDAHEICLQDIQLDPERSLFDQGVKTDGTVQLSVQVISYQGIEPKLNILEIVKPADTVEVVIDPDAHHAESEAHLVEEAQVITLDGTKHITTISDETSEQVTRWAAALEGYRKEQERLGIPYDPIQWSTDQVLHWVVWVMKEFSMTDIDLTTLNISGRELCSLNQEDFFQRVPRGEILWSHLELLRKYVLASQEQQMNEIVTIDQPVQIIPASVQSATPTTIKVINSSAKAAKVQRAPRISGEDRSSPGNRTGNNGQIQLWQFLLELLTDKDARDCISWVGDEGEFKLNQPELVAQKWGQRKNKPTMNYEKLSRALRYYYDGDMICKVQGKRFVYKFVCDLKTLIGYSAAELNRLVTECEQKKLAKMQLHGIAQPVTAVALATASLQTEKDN
# Procedure, shortened: as §1
# ERG = molecular target: T4, ERG (Homo sapiens, UniProt P11308 1-479); conditions: protein: recombinant; tags: N-terminal GST; dsDNA, one strand shown
# T4 sequence: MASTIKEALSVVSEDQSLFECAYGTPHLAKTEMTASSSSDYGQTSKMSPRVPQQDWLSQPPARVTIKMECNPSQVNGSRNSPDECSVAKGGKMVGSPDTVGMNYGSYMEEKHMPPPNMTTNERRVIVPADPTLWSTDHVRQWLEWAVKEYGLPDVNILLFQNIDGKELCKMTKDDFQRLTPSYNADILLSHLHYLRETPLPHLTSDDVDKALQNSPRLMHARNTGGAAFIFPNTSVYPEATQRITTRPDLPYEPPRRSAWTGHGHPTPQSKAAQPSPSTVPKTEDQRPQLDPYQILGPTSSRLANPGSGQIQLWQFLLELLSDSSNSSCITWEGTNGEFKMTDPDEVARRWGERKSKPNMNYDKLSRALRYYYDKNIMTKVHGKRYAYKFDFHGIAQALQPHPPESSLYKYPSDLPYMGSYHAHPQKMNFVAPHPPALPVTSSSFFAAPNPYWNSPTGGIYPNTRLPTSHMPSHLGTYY
# Procedure, shortened: as §1
# ELF1 = ELF1 (Homo sapiens, UniProt P32519 1-619); conditions: protein: recombinant; tags: N-terminal GST; dsDNA, one strand shown
# Procedure, shortened: as §1
# EHF = molecular target: T5, EHF (Homo sapiens, UniProt Q9NZC4 1-300); conditions: protein: recombinant; tags: N-terminal GST; dsDNA, one strand shown
# T5 sequence: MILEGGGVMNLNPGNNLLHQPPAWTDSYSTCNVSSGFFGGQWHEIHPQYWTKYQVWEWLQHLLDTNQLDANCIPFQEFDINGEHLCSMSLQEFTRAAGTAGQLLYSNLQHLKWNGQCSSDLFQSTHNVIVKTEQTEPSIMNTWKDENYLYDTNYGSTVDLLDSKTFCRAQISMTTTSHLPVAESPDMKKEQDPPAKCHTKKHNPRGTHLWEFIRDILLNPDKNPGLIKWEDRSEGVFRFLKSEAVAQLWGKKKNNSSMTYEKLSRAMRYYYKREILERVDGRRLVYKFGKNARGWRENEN
# Procedure, shortened: as §1
# SPIB = SPIB (Homo sapiens, UniProt Q01892 1-262); conditions: protein: recombinant; tags: N-terminal GST; dsDNA, one strand shown
# Procedure, shortened: as §1
# ELK3 = molecular target: T6, ELK3 (Homo sapiens, UniProt P41970 1-407); conditions: protein: recombinant; tags: N-terminal GST; dsDNA, one strand shown
# T6 sequence: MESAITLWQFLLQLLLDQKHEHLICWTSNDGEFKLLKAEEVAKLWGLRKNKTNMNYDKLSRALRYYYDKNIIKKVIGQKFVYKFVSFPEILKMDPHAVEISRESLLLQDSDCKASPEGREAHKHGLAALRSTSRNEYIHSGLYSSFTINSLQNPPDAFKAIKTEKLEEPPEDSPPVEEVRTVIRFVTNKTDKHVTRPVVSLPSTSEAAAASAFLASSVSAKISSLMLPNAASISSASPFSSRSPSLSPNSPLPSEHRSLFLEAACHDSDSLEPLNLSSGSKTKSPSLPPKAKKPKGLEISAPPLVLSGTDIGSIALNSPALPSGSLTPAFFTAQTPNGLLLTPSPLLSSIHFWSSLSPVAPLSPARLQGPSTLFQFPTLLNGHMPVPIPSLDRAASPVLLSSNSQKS
# Procedure, shortened: as §1
# FEV = molecular target: T7, FEV (Homo sapiens, UniProt Q99581 1-238); conditions: protein: recombinant; tags: N-terminal GST; dsDNA, one strand shown
# T7 sequence: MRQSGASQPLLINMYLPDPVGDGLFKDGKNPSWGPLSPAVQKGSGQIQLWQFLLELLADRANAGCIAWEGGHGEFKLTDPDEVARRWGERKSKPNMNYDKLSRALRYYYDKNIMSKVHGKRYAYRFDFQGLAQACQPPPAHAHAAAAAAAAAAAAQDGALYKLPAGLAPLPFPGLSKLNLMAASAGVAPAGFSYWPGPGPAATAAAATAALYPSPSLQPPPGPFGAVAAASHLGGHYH
# Procedure, shortened: as §1
# ETV5 = ETV5 (Homo sapiens, UniProt P41161 1-510); conditions: protein: recombinant; tags: N-terminal GST; dsDNA, one strand shown
# Procedure, shortened: as §1
# HSF1 = HSF1 (Homo sapiens, UniProt Q00613 1-529); conditions: protein: recombinant; tags: N-terminal GST; chain copies: 3; dsDNA, one strand shown
# Procedure, shortened: as §1
# ELF4 = ELF4 (Homo sapiens, UniProt Q99607 1-663); conditions: protein: recombinant; tags: N-terminal GST; dsDNA, one strand shown
# Procedure, shortened: as §1
# ELK4 = molecular target: T8, ELK4 (Homo sapiens, UniProt P28324-2 1-405); conditions: protein: recombinant; tags: N-terminal GST; dsDNA, one strand shown
# T8 sequence: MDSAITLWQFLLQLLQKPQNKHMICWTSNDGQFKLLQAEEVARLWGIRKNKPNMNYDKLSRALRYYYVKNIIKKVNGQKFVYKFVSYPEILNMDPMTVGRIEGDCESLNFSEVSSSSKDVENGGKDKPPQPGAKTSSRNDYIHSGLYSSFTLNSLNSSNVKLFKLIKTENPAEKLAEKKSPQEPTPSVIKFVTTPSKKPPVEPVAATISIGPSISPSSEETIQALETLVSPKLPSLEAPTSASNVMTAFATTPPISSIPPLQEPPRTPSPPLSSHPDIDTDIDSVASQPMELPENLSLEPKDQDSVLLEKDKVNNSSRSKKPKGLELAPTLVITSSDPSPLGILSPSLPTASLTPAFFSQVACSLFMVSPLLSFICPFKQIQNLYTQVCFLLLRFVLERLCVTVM
# Procedure, shortened: as §1
# ETV2 = molecular target: T9, ETV2 (Homo sapiens, UniProt O00321 1-342); conditions: protein: recombinant; tags: N-terminal GST; dsDNA, one strand shown
# T9 sequence: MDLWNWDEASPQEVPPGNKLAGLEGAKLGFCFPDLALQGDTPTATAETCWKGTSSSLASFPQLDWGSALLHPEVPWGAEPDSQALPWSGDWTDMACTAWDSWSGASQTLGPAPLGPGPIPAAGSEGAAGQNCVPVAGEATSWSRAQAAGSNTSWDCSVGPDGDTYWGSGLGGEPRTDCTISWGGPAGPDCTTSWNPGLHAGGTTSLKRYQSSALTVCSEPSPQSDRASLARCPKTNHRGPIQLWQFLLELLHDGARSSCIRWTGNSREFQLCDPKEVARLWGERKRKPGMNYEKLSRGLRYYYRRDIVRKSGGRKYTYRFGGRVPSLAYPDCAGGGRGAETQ
# Procedure, shortened: as §1
# ELF3 = molecular target: T10, ELF3 (Homo sapiens, UniProt P78545 1-371); conditions: protein: recombinant; tags: N-terminal GST; dsDNA, one strand shown
# T10 sequence: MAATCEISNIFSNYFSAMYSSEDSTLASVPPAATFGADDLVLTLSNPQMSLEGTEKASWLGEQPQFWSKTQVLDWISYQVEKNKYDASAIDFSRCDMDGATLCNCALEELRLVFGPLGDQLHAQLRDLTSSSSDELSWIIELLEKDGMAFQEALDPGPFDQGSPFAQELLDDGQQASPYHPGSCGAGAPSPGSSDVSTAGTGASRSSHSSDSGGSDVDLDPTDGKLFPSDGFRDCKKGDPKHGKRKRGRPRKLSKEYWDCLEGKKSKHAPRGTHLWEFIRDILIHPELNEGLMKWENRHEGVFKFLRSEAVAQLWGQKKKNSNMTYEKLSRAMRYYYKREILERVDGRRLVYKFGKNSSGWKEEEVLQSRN
# Procedure, shortened: as §1
# CRX = CRX (Homo sapiens, UniProt O43186 1-299); conditions: protein: recombinant; tags: N-terminal GST; dsDNA, one strand shown
# Procedure, shortened: as §1
# ETV1 = ETV1 (Homo sapiens, UniProt P50549 1-477); conditions: protein: recombinant; tags: N-terminal GST; dsDNA, one strand shown
# Procedure, shortened: as §1
# Sequence of CRX (O43186 whole entry): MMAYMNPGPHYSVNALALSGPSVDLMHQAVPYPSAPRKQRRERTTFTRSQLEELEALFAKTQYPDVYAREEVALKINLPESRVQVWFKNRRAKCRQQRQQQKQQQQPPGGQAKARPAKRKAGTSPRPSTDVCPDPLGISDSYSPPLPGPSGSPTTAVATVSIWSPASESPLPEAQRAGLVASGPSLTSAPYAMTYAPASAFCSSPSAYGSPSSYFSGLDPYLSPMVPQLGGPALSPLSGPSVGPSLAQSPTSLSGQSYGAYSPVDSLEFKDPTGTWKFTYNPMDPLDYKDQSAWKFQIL
# Sequence of ETV5 (P41161 whole entry): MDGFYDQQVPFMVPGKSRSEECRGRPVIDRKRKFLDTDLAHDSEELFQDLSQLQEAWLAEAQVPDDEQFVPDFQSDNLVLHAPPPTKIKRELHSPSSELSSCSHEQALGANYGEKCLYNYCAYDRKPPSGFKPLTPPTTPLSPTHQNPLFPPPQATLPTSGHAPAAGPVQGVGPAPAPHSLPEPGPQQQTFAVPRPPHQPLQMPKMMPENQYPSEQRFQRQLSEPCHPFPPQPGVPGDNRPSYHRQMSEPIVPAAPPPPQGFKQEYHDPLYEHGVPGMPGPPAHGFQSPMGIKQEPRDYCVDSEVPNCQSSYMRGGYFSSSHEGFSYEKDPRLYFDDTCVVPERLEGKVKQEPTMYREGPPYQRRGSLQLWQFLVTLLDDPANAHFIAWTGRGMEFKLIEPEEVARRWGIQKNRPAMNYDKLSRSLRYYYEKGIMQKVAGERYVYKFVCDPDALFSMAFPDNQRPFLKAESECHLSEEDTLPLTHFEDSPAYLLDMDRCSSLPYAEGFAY
# Sequence of ETV1 (P50549 whole entry): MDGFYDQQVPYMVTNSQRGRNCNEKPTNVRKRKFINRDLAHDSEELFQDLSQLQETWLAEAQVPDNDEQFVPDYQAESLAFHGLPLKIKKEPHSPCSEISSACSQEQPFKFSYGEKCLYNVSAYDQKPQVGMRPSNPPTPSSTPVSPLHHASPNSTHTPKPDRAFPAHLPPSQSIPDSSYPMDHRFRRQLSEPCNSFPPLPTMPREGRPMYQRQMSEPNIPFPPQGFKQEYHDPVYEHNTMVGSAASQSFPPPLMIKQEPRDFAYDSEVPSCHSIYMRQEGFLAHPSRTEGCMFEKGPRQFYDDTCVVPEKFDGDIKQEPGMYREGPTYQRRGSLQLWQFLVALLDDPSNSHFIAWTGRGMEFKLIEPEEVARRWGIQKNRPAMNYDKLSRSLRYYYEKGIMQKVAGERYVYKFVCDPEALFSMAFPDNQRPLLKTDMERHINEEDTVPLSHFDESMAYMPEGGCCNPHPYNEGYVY
# Sequence of ELF1 (P32519 whole entry): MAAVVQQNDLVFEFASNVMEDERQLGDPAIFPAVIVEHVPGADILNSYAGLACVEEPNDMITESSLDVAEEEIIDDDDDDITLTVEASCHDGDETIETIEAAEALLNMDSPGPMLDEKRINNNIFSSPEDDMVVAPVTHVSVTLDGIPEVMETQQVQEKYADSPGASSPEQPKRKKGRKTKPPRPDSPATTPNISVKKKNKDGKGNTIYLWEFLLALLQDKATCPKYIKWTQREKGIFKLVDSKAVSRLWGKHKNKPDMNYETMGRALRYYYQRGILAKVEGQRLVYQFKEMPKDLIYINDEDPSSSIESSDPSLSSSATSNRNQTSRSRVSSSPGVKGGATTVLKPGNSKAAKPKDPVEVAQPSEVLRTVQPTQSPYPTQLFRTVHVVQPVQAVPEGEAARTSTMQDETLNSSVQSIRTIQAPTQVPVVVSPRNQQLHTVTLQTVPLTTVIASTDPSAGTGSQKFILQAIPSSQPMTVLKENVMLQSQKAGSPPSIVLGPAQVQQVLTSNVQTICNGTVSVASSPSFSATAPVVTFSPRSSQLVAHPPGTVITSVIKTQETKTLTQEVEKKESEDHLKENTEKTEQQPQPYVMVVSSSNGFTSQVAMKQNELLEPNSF
# Sequence of ELF4 (Q99607 whole entry): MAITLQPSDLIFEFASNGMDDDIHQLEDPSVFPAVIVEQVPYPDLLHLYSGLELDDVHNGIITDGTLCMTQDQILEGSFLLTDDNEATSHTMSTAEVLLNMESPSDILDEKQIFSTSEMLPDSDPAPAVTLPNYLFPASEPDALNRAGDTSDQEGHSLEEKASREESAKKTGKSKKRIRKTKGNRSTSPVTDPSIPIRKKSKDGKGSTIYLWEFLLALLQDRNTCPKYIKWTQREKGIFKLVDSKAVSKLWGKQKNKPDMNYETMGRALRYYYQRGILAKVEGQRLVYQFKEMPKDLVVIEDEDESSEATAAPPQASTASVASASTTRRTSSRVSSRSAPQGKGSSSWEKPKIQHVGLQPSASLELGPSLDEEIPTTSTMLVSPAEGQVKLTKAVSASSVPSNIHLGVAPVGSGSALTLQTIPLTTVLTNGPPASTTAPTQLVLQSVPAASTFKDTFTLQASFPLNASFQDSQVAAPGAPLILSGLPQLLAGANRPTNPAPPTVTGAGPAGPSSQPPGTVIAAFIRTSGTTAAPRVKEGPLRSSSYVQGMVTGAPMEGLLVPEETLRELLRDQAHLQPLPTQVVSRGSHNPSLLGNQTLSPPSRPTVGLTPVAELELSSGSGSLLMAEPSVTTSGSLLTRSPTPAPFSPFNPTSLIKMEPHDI
# Sequence of HSF1 (Q00613 whole entry): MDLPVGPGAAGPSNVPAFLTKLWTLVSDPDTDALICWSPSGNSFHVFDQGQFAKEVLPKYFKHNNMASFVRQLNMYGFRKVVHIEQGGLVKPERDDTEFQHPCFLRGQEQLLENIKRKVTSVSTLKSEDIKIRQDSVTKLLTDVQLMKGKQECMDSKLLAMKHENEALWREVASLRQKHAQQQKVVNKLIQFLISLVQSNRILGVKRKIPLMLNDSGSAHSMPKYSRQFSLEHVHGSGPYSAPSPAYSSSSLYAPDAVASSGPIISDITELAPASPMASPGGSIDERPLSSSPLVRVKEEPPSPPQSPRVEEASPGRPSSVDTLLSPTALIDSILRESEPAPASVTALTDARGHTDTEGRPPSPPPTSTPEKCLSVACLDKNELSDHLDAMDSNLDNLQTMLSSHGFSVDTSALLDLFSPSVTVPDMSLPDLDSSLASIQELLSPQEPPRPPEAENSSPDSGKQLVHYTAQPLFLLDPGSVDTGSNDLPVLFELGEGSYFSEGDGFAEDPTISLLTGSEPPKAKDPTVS
# Sequence of SPIB (Q01892 whole entry): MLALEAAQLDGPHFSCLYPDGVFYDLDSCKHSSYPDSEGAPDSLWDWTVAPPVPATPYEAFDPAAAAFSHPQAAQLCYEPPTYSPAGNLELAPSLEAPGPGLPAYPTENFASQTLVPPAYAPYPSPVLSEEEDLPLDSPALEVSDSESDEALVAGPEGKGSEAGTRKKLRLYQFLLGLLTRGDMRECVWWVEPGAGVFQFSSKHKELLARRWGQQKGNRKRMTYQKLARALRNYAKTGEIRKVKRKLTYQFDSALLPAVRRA
sequence,measurement,setting,value
AATCCA,binding signal,FLI1,"1.09 fold enrichment (6-mer frequency, TF over GST control)"
same,binding signal,ELK1,"1.07 fold enrichment (6-mer frequency, TF over GST control)"
same,binding signal,GABPA,"1.09 fold enrichment (6-mer frequency, TF over GST control)"
same,binding signal,ERG,"1.1 fold enrichment (6-mer frequency, TF over GST control)"
same,binding signal,ELF1,"1.09 fold enrichment (6-mer frequency, TF over GST control)"
same,binding signal,EHF,"1.07 fold enrichment (6-mer frequency, TF over GST control)"
same,binding signal,SPIB,"1.12 fold enrichment (6-mer frequency, TF over GST control)"
same,binding signal,ELK3,"1.07 fold enrichment (6-mer frequency, TF over GST control)"
same,binding signal,FEV,"1.11 fold enrichment (6-mer frequency, TF over GST control)"
same,binding signal,ETV5,"1.07 fold enrichment (6-mer frequency, TF over GST control)"
same,binding signal,HSF1,"1.78 fold enrichment (6-mer frequency, TF over GST control)"
same,binding signal,ELF4,"1.12 fold enrichment (6-mer frequency, TF over GST control)"
same,binding signal,ELK4,"1.18 fold enrichment (6-mer frequency, TF over GST control)"
same,binding signal,ETV2,"1.03 fold enrichment (6-mer frequency, TF over GST control)"
same,binding signal,ELF3,"1.1 fold enrichment (6-mer frequency, TF over GST control)"
same,binding signal,CRX,"2.33 fold enrichment (6-mer frequency, TF over GST control)"
same,binding signal,ETV1,"1.12 fold enrichment (6-mer frequency, TF over GST control)"
